Calls of active or inactive are those of the source. Rule as the data show it: active = log2 fold change growth below about -1.8; inactive = the rest.
Experiment: C. elegans growth inhibition, whole organism, log2 fold change (AID 1259336);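 also: growth scored by imaging after five days at 20 °C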
Conditions: anthelmintic screen, stronger effect = lower value

Row | SMILES | log2 fold change growth
1 | CC(=O)N(CCN(C(=O)c1ccc(F)cc1)c1ccccc1)c1ccccc1 | 0.382 (inactive)
2 | CC(=O)NC[C@H]1CN(c2ccc(N3CCSCC3)c(F)c2)C(=O)O1 | 0.00512 (inactive)
3 | O=C(Nc1cccnc1)c1c(O)c2cccc3c2n(c1=O)CC3 | -4.81 (active)
4 | O=C(NC1=NCCS1)c1sc2cc(F)ccc2c1Cl | -0.159 (inactive)
5 | Cc1ccc2[nH]c([C@H]3CCCNC3)c(-c3ccncc3)c2c1 | 0.649 (inactive)
6 | CNCC[C@H](Oc1ccc(C(F)(F)F)cc1)c1ccccc1 | 0.102 (inactive)
7 | NCCN(C(=O)c1ccc(Cl)cc1Cl)c1ccc(OCc2ccc(Cl)cc2)cc1 | -0.0401 (inactive)
8 | CN(C)CCNC(=O)N1CCCN(c2ncnc3cc(-c4ccccc4)sc23)CC1 | -0.255 (inactive)
9 | c1ccc(C[C@@H]2CN(c3nccc(Oc4ccc(-n5ccnc5)cc4)n3)CCN2)cc1 | 0.11 (inactive)
10 | COc1cncc(-c2cncc(N3CCN(c4ccncc4)CC3)n2)c1 | -0.191 (inactive)
11 | Cc1ccccc1C(=O)N1NC(=Nc2ccccc2)SC1(C)C | -0.306 (inactive)
12 | CC(=O)Nc1ccc(-c2noc(C[C@H]3CCCN(Cc4cccc(F)c4C)C3)n2)cc1 | 0.251 (inactive)
13 | CC1=Nc2ccc(Cl)cc2[C@H](c2ccccc2)N1CCNC(=O)CN(C)C | 0.44 (inactive)
14 | O=C(NCc1cc(Cl)cc(Cl)c1)c1c(C(F)(F)F)nc2ccccn12 | -0.11 (inactive)
15 | O=C([C@@H](c1ccc(Cl)cc1)c1cccnc1)N1CCN(c2ccc(C(F)(F)F)cc2)CC1 | -0.994 (inactive)
16 | Clc1ccc(CN2CCN(C3=NCCN3)CC2)cc1Cl | 0.0846 (inactive)
17 | COc1cccc2c(C)nc(N=C(N)N)nc12 | 0.0276 (inactive)
18 | NS(=O)(=O)c1cncc(-c2ccc3nccc(-c4cn[nH]c4)c3n2)c1 | -0.501 (inactive)
19 | Cc1ccc(NC(=O)c2nc[nH]c2C(=O)Nc2nc3ccccc3[nH]2)c(C)c1 | -0.815 (inactive)

Row | SMILES | log2 fold change growth
20 | COc1ccc(O[C@@H](C)C(=O)Nc2ccc(Cl)cc2C)cc1 | 0.539 (inactive)
21 | O=C(Nc1cccc(-c2ccc(NCCCN3CCCC3)nc2)c1)c1ccccc1 | 0.467 (inactive)
22 | Cc1ccc2nc(Cl)c(CNCc3cccs3)cc2c1 | -0.121 (inactive)
23 | COc1nc2ccc(Br)cc2cc1[C@@H](c1ccccc1)[C@@](O)(CCN(C)C)c1cccc2ccccc12 | 0.248 (inactive)
24 | N[C@@H](CC(=O)c1ccc(Cl)cc1Cl)C(Cl)(Cl)Cl | -0.444 (inactive)
25 | CC(C)(C)c1ccc(N[C@@H]2CCCC[C@H]2NC(=O)c2ccco2)cc1 | 0.519 (inactive)
26 | COc1ccc([C@@H]2CC(c3cccs3)=NN2C(=O)c2ccco2)cc1OC | -0.296 (inactive)
27 | CC[C@H](CO)NCCN[C@H](CC)CO | -0.0318 (inactive)
28 | N#Cc1ccc(-c2ccc(OCC(N)=O)cc2)cc1 | -0.349 (inactive)
29 | Cc1cc(Cl)c(S(=O)(=O)N2CCCC2)cc1OCC(=O)NC1CCCCC1 | -0.00734 (inactive)
30 | COc1cc(-c2cc(-c3ccc(S(C)(=O)=O)cc3)cnc2N)ccc1O | -0.318 (inactive)
31 | O=C(Nc1nc(-c2ccccn2)cs1)c1cncn1-c1ccccc1 | -0.307 (inactive)
32 | Nc1nccc2ccc(-c3ccc4nccn4c3)cc12 | 0.14 (inactive)
33 | Cc1[nH]c2ccccc2c1[C@H](c1cccs1)N1CCN(C)CC1 | -0.0891 (inactive)
34 | O=C(C1CCN(c2nnc(-n3cccc3)s2)CC1)N1CCC(Cc2ccccc2)CC1 | 0.102 (inactive)
35 | O=C(NCCN1CCCC1)c1cc(NCCCCN2CCC(F)(F)CC2)nc2ccc(Cl)cc12 | 0.489 (inactive)
36 | COc1ccccc1OCCCCn1c(C2CC2)nc2ccccc21 | 0.559 (inactive)
37 | CC(C)(C)C1CCC(CC2=C(O)c3ccccc3C(=O)C2=O)CC1 (stereo not drawn) | -0.0767 (inactive)
38 | c1ccc(Oc2ccc(-c3cncc(-c4ccc5[nH]ccc5c4)n3)cc2)cc1 | -1.03 (inactive)

Source: PubChem BioAssay AID1259336 (Sattelle Laboratory, UCL Respiratory, Division of Medicine, …, 2017)
